Holding throughout (assay): NCI-60 one-dose screen, 48 h (100 = growth as untreated, 0 = no growth, -100 = all killed)
For one assay, the system named is NCI-H23 lung. Particulars: 10 µM.
Another assay deals with NCI-H322M lung. Particulars: 10 µM.
The next assay concerns HOP-62 NSCLC. Particulars: 10 µM.
In another assay the test system is NCI-H460 lung. Particulars: 10 µM.
The next assay deals with NCI-H522 lung. The note with it: 10 µM.
For the next assay, the system named is A549/ATCC NSCLC. The note with it: 10 µM.
A further assay deals with 786-0 renal. Particulars: 10 µM.
The subject of the next assay is COLO 205 colon. Particulars: 10 µM.
The next assay deals with DU-145 prostate. The note with it: 10 µM.
The next assay relates to K-562 leukemia. Particulars: 10 µM.
For another assay, the system named is MALME-3M melanoma. The note with it: 10 µM.
The test system of the next assay is MDA-MB-231 breast. The note with it: 10 µM.
The subject of another assay is RXF 393 renal. The note with it: 10 µM.
In a further assay the test system is SF-268 CNS. Particulars: 10 µM.
The test system of the next assay is SF-295 CNS. Particulars: 10 µM.
The subject of the next assay is SF-539 CNS. Particulars: 10 µM.
Another assay deals with UACC-257 melanoma. Particulars: 10 µM.
The next assay concerns M14 melanoma. Particulars: 10 µM unless noted.
In another assay the test system is NCI-H226 lung. Particulars: 10 µM.
The test system of a further assay is HOP-92 NSCLC. Particulars: 10 µM.

Compounds without any hit were thinned out: in the full panel of roughly 83,000, 20% have a hit.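 Single-dose data. Exposure time 48 hours. Values below 10 considered active.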 Values without a mark were called inactive. Active and inactive are the calls of the source.

`Cc1cc(C)c(N2C(=O)CC(Sc3ccccc3N)C2=O)c(C)c1` (centres undefined): the growth in the assay on NCI-H23 lung was 82.6%; in the assay with NCI-H322M lung it was 112%; in the assay with HOP-62 NSCLC, 70.4%; in the assay with NCI-H460 lung, 95.6%; in the assay with NCI-H522 lung, 78.8%; in the assay on A549/ATCC NSCLC it was 74.8%. Also, the growth is 112% in the assay on 786-0 renal; 84.8% with COLO 205 colon; 89.5% in the assay with DU-145 prostate; 47.4% with K-562 leukemia; 77.5% in the assay with MALME-3M melanoma; 83.1% in the assay on MDA-MB-231 breast. Moreover, the growth in the assay on RXF 393 renal is 84.8%; in the assay with SF-268 CNS it was 80.7%; in the assay with SF-295 CNS, 47.5%; in the assay on SF-539 CNS, 88%; with UACC-257 melanoma, 60.4%; in the assay on M14 melanoma, 60.3%.

On to `CCOC(=O)[C@]1(Br)CC[C@@]1(Br)C(=O)OCC`, for which the growth with NCI-H23 lung was 109%; in the assay on NCI-H226 lung it was 91.8%; with NCI-H322M lung, 92.8%; in the assay with HOP-62 NSCLC it was 127%; with NCI-H460 lung it was 117%; in the assay on HOP-92 NSCLC, 109%. The growth was -6.96% (active) in the assay on NCI-H522 lung; 118% in the assay on 786-0 renal; 116% with COLO 205 colon; 120% in the assay on DU-145 prostate; 43.6% in the assay on K-562 leukemia; 75.4% in the assay with MALME-3M melanoma. In addition, the growth in the assay on MDA-MB-231 breast was 99.4%; in the assay on RXF 393 renal, 111%; in the assay with SF-268 CNS, 108%; with SF-295 CNS it was 108%; with SF-539 CNS, 104%; with UACC-257 melanoma, 80.8%. The growth in the assay on M14 melanoma is 86.6%.

For `Nc1nc(N)c2cc(Sc3ccc4ccccc4c3)ccc2n1`, the growth is 43.1% with NCI-H23 lung; 57.7% with NCI-H226 lung; 48% with NCI-H322M lung; 65% with HOP-62 NSCLC; 16.1% in the assay on NCI-H460 lung; 30.3% with HOP-92 NSCLC. For the same compound, the growth in the assay with NCI-H522 lung is 31.4%; with A549/ATCC NSCLC, 15.2%; with 786-0 renal it was 23%; in the assay with COLO 205 colon, -71.6% (active); with DU-145 prostate, 30.5%; in the assay on K-562 leukemia it was -3.38% (active). For the same compound, the growth is 53% in the assay with MALME-3M melanoma; 40.2% with MDA-MB-231 breast; 52.7% in the assay on RXF 393 renal; 42.1% with SF-268 CNS; 33.2% in the assay with SF-539 CNS; 32.9% with UACC-257 melanoma. Besides, in the assay on M14 melanoma, the growth was 16.4%.

With `CN(C)CCNc1cccc2sc3ccc(O)cc3c(=O)c12`, the growth is 54.6% in the assay with NCI-H23 lung; 74% in the assay with NCI-H226 lung; 59.1% with NCI-H322M lung; 46.2% in the assay on HOP-62 NSCLC; 16% in the assay with NCI-H460 lung; 31.9% in the assay on HOP-92 NSCLC. In addition, the growth in the assay on A549/ATCC NSCLC is 17.3%; in the assay on 786-0 renal it was 63.3%; in the assay on COLO 205 colon it was 34.9%; in the assay on DU-145 prostate, 43.6%; in the assay with K-562 leukemia, 22.7%; in the assay on MALME-3M melanoma it was 1.1% (active). Besides, the growth in the assay on MDA-MB-231 breast is 47.2%; with RXF 393 renal it was 60.2%; with SF-268 CNS, 23.5%; in the assay on SF-295 CNS, -12.9% (active); in the assay on SF-539 CNS, 35.9%; in the assay with M14 melanoma, 53.8%.

Regarding `Cc1cc(Cl)ccc1NC(=O)/C(Cl)=C1/Sc2ccccc2NC1=O`, the growth in the assay with NCI-H23 lung is 88.4%; in the assay on NCI-H226 lung, 90.3%; with NCI-H322M lung, 102%; in the assay on HOP-62 NSCLC it was 91%; with NCI-H460 lung it was 99.4%; in the assay with HOP-92 NSCLC, 70.5%. Moreover, the growth is 104% in the assay with NCI-H522 lung; 112% in the assay on A549/ATCC NSCLC; 92.9% in the assay with 786-0 renal; 121% in the assay with DU-145 prostate; 88.7% in the assay on K-562 leukemia; 109% in the assay on MALME-3M melanoma. Moreover, the growth in the assay on MDA-MB-231 breast was 80.4%; in the assay with SF-268 CNS, 103%; in the assay on SF-295 CNS, 118%; with SF-539 CNS, 94%; with UACC-257 melanoma, 103%; in the assay with M14 melanoma, 83.8%.

Consider `C=C1N(C)c2ccc(Cl)cc2C1(C)C`, for which the growth was 52% with NCI-H23 lung; 67.6% with NCI-H226 lung; 84.2% in the assay with NCI-H322M lung; 63.6% in the assay with HOP-62 NSCLC; 39.4% in the assay on NCI-H460 lung; 48.1% in the assay on HOP-92 NSCLC. Further, the growth in the assay on NCI-H522 lung is 23.7%; in the assay on A549/ATCC NSCLC, 44.4%; in the assay on 786-0 renal it was 75.8%; with COLO 205 colon, 23.7%; in the assay with DU-145 prostate, 48.9%; in the assay with K-562 leukemia, 13.2%. For the same compound, the growth in the assay with MALME-3M melanoma was 66%; with MDA-MB-231 breast it was 82.7%; in the assay with SF-268 CNS, 77.4%; in the assay on SF-295 CNS, 67.1%; with SF-539 CNS it was 109%; with UACC-257 melanoma, 60.4%. The growth in the assay with M14 melanoma was 72.2%.

Turning to `CCC(C)(c1ccc(O)c(C)c1)c1ccc(O)c(C)c1`, the growth in the assay with NCI-H23 lung was 91.9%; in the assay with NCI-H226 lung it was 101%; in the assay on NCI-H322M lung, 318%; with HOP-62 NSCLC, 84.5%; in the assay with NCI-H460 lung, 97.3%; in the assay on HOP-92 NSCLC it was 82.4%. Moreover, the growth in the assay on NCI-H522 lung was 75.9%; in the assay with A549/ATCC NSCLC, 83.4%; in the assay on 786-0 renal, 63.5%; in the assay with DU-145 prostate it was 110%; in the assay with K-562 leukemia it was 106%; in the assay with MALME-3M melanoma, 219%. Further, the growth was 85% with MDA-MB-231 breast; 87.4% in the assay on RXF 393 renal; 89.7% in the assay on SF-268 CNS; 87.8% with SF-295 CNS; 93.7% with SF-539 CNS; 107% in the assay with UACC-257 melanoma. Moreover, in the assay with M14 melanoma, the growth was 91.6%.

`O=C(CNS(=O)(=O)Cc1ccccc1)NNc1ccccc1`: the growth in the assay with NCI-H23 lung is 92.3%; in the assay with NCI-H226 lung, 72.9%; with NCI-H322M lung, 75%; in the assay on HOP-62 NSCLC, 46.3%; with NCI-H460 lung, 29.4%; in the assay with HOP-92 NSCLC it was 101%. Moreover, the growth with NCI-H522 lung was 41%; in the assay on A549/ATCC NSCLC, 55.8%; in the assay with 786-0 renal, 76.6%; in the assay on COLO 205 colon, 75.2%; in the assay with DU-145 prostate, 67.2%; in the assay with K-562 leukemia, 9.47% (active). Moreover, the growth in the assay on MALME-3M melanoma was 91.3%; with RXF 393 renal, 120%; in the assay on SF-268 CNS it was 60.1%; with SF-295 CNS, 26.2%; with SF-539 CNS, 61.4%; in the assay with UACC-257 melanoma, 84.5%. In addition, the growth in the assay on M14 melanoma is 31.1%.
